This is part of a sample that, as a whole, favours compounds with a hit. Of some 83,000 tested, about 20% had one in any assay.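 How to read the values: 0–100, growth inhibition (40 = 60% inhibited); 0, no net growth; -100 to 0, cell death (-40 = 40% of starting cells died; -100 = all dead).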 Active and inactive are the calls of the source. Rule for the calls: active = growth percent below 10; inactive = the rest.
Experiments:
Assay in all cases: NCI-60 one-dose screen, 48 h (100 = growth as untreated, 0 = no growth, -100 = all killed)
Details in all cases: 10 µM unless noted
[1] = test system: SR leukemia
[2] = test system: RPMI-8226 leukemia
[3] = test system: OVCAR-8 ovarian
[4] = test system: OVCAR-5 ovarian
[5] = test system: OVCAR-4 ovarian
[6] = test system: SK-OV-3 ovarian
[7] = test system: IGROV1 ovarian
[8] = test system: OVCAR-3 ovarian
[9] = test system: HS 578T breast
[10] = test system: NCI/ADR-RES ovarian
[11] = test system: T-47D breast
[12] = test system: BT-549 breast
[13] = test system: MDA-MB-435 melanoma
[14] = test system: SW-620 colon
[15] = test system: MCF7 breast
[16] = test system: HCT-116 colon
[17] = test system: HCC-2998 colon
[18] = test system: KM12 colon

Measured: growth

CN(C)CCNC(=O)c1cc2c3cc(Cl)ccc3[nH]c2c2ncccc12
inactive: [3] 19% | [4] 32.7% | [5] 34.1% | [6] 46.1% | [7] 20.9% | [9] 24.2% | [10] 25.3% | [11] 24% | [12] 29.5% | [18] 25.2%
active: [1] -17.6% | [2] -11% | [8] 0.195% | [13] -41.3% | [14] -2.12% | [15] -16.1% | [16] -56.6% | [17] -45.1%

CC(=O)Oc1ccc(/C(=C(\C)c2ccc(Cl)cc2)c2ccc(OCCN3CCCCC3)cc2)cc1
inactive: [3] 57.1% | [4] 75.1% | [5] 57.1% | [6] 54.6% | [7] 61.8% | [8] 66.7% | [9] 52.9% | [10] 50% | [11] 29.8% | [12] 73.5% | [14] 66.7% | [16] 32.4% | [18] 24%
active: [1] -27.3% | [2] 9.5% | [13] -5.9% | [15] 3.38% | [17] -4.12%

O=C1/C(=C/c2ccc([N+](=O)[O-])cc2)COc2ccc(O)cc21
inactive: [3] 69.5% | [4] 99% | [5] 89.5% | [6] 113% | [7] 73.4% | [8] 82.7% | [9] 89.3% | [10] 92.1% | [11] 79.4% | [12] 95% | [13] 82.4% | [17] 98.5% | [18] 48%
active: [1] 7.84% | [2] -16.4% | [14] -11.7% | [15] 5.28% | [16] -5.5%

Cc1[nH]c(C(=O)Nc2ccccc2OC2CCNCC2)c(Cl)c1Cl
active: [2] -45.2% | [3] 1.61% | [5] -72.8% | [8] -77.7% | [9] -19.1% | [11] -4.05% | [13] -40.3% | [14] 1.77% | [15] -45% | [16] 4.55%
inactive: [1] 10.1% | [4] 68.7% | [6] 109% | [7] 48.4% | [10] 33.8% | [12] 74.2% | [17] 43.2% | [18] 32.8%

O=C1C(=O)N(Cc2ccc(-c3ccccc3)cc2)c2ccc(OC(F)(F)F)cc21
inactive: [3] 23.6% | [4] 37.3% | [5] 36.3% | [6] 98.1% | [7] 36% | [8] 24.7% | [9] 11.2% | [10] 32.6% | [11] 49.7% | [13] 38% | [14] 23.5% | [15] 11.6% | [17] 36.6% | [18] 12.5%
active: [1] 2.04% | [2] -5.6% | [12] 0.708% | [16] 9.92%

O=C(N(c1ccccc1)c1ccccc1)n1cc(I)c2nc(Cl)nc(Cl)c21
active: [2] 0.0387%
inactive: [1] 18.9% | [3] 22.6% | [4] 63.7% | [5] 68.4% | [6] 60.9% | [7] 61.8% | [8] 25.8% | [9] 39.1% | [10] 42.4% | [11] 61.2% | [12] 47.4% | [13] 37.4% | [14] 26% | [15] 25.5% | [16] 25.7% | [17] 93.3% | [18] 44.1%

Cc1ccc(Nn2c(SCC(=O)Nc3nc(-c4ccccc4)cs3)nc(C)c2C)cc1
inactive: [1] 72.6% | [2] 55.8% | [3] 55.5% | [4] 81.8% | [5] 32% | [6] 64.1% | [7] 86% | [8] 78.5% | [9] 106% | [10] 34.4% | [12] 63.5% | [13] 76.7% | [14] 98.8% | [15] 28.5% | [16] 40.2% | [17] 92% | [18] 82.9%
active: [11] -2.45%

COc1ccc(/C=C(\C#N)n2nnc3ccc(Cl)cc32)cc1
active: [8] -18.4% | [13] -22.8%
inactive: [1] 29.9% | [2] 67.8% | [3] 48.8% | [4] 92% | [5] 71.6% | [6] 108% | [7] 59.5% | [9] 74.4% | [10] 39.3% | [11] 51.1% | [12] 68% | [14] 11.8% | [15] 18.6% | [16] 39% | [17] 87.3% | [18] 39.3%

COc1cc2c(cc1OC)C(C)N(S(N)(=O)=O)CC2 (stereo unspecified)
inactive: [1] 82.3% | [2] 96.4% | [3] 97% | [4] 82.6% | [5] 105% | [6] 103% | [7] 97.9% | [8] 99.2% | [9] 105% | [10] 96.9% | [11] 93.1% | [12] 91.8% | [13] 110% | [14] 107% | [15] 103% | [16] 89.4% | [17] 98.1% | [18] 112%

C=CCn1c(SCC(=O)Nc2ccc(C(=O)/C=C/c3ccc(Cl)cc3)cc2)nnc1-c1ccc(Br)cc1
inactive: [1] 70.7% | [3] 57.6% | [4] 98% | [5] 57.6% | [6] 138% | [7] 87.2% | [8] 85.5% | [9] 71.9% | [10] 74.7% | [11] 88.9% | [12] 87.4% | [13] 26.9% | [14] 82.5% | [15] 13.4% | [17] 93.8% | [18] 69.9%
active: [2] -28.1% | [16] -80.4%

CC(C)=CC(=O)OCC(=O)O[C@@H]1C[C@]2(C(C)C)O[C@@]1(C)[C@@H]1CC[C@@H](C)[C@H]1[C@@H]2OC(=O)/C=C/c1ccccc1
active: [9] -0.351%
inactive: [1] 69.2% | [2] 56% | [3] 35.9% | [4] 103% | [5] 96.5% | [6] 91.7% | [7] 108% | [8] 96.5% | [10] 30.6% | [11] 65.1% | [12] 37.7% | [13] 91.7% | [14] 87.1% | [15] 71.5% | [16] 72.2% | [17] 90.7% | [18] 89.4%

NC(N)=NCCCCCNc1noc(Cc2c[nH]c3cc(Br)ccc23)n1
inactive: [1] 98.3% | [2] 39.6% | [3] 64.6% | [4] 85.4% | [5] 67.5% | [6] 83.7% | [7] 56.3% | [8] 33.4% | [9] 56.9% | [10] 101% | [11] 59.2% | [12] 66.5% | [13] 87.7% | [14] 92.2% | [15] 77.2% | [16] 77.2% | [17] 76.1% | [18] 45.1%

Cc1ccccc1/C=C/C(=O)c1cccc(OCCCOc2cccc(C(=O)/C=C/c3ccccc3C)c2)c1
inactive: [1] 25.8% [3 µM] | [3] 101% [3 µM] | [4] 126% [3 µM] | [5] 84.6% [3 µM] | [6] 109% [3 µM] | [7] 102% [3 µM] | [8] 99.4% [3 µM] | [9] 99.7% [3 µM] | [10] 101% [3 µM] | [11] 73.2% [3 µM] | [12] 96.7% [3 µM] | [13] 97.7% [3 µM] | [14] 93.3% [3 µM] | [15] 13.5% [3 µM] | [16] 38.2% [3 µM] | [17] 91.2% [3 µM] | [18] 95.4% [3 µM]
active: [2] -23.2% [3 µM]

N=C(N)c1ccc(-c2ccc(-c3ccccc3)o2)cc1
inactive: [12] 40.8%
active: [1] -29.3% | [2] -36.7% | [3] -59.3% | [4] -10.9% | [5] -4.49% | [6] -18.3% | [7] -25.7% | [8] -38.4% | [9] -18.1% | [10] -5.17% | [11] -46% | [13] -91.2% | [14] -75.7% | [15] -57.2% | [16] -100% | [17] -74.5% | [18] -80.3%

O=C(Nc1ccc(Oc2cccc(F)c2)c(Cl)c1)c1cccnc1
active: [8] 6.97% | [13] 1.64%
inactive: [1] 23.8% | [2] 15.8% | [3] 34.6% | [4] 72.6% | [5] 46.2% | [6] 30% | [7] 41.8% | [9] 31.3% | [10] 13.9% | [11] 33.5% | [12] 48.6% | [14] 25.8% | [15] 19.6% | [16] 33.7% | [17] 57.7% | [18] 29.3%

CCN(CC)Cc1cc(C=C2C(=O)NC(=S)NC2=O)cc(OC)c1O
inactive: [1] 109% | [2] 110% | [3] 113% | [4] 104% | [5] 122% | [6] 111% | [7] 112% | [8] 114% | [9] 103% | [10] 110% | [11] 114% | [12] 110% | [13] 105% | [14] 107% | [15] 97.6% | [16] 114% | [17] 118% | [18] 111%

COC(=O)C1Cc2ccccc2CN1C(=O)c1ccc2c(c1)Cc1ccccc1-2 (stereo unspecified)
inactive: [1] 57.2% [50 µM] | [2] 18.1% [50 µM] | [3] 32.4% [50 µM] | [4] 62.4% [50 µM] | [5] 20.2% [50 µM] | [6] 86% [50 µM] | [7] 42.8% [50 µM] | [8] 47% [50 µM] | [9] 70.4% [50 µM] | [10] 25.6% [50 µM] | [11] 15.8% [50 µM] | [12] 28.3% [50 µM] | [13] 24.9% [50 µM] | [14] 51.2% [50 µM] | [15] 16.7% [50 µM] | [16] 30.2% [50 µM] | [17] 67.7% [50 µM] | [18] 34.2% [50 µM]

— PubChem BioAssay (NCI)
